Assay results as given in PubChem BioAssay (NCI).
Compounds without any hit were thinned out: in the full panel of roughly 83,000, 20% have a hit.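 A percent growth of 40 corresponds to 60% growth inhibition; 0 means no net growth; -100 means all cells died. Active threshold: below 10.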 A number with no mark means an inactive call. Activity calls are given as the source filed them.

How the values were obtained:
Experiment in all cases: NCI-60 one-dose screen, 48 h (100 = growth as untreated, 0 = no growth, -100 = all killed)
Details in all cases: 10 µM unless noted
SK-MEL-2 melanoma = tested on: SK-MEL-2 melanoma
EKVX NSCLC = tested on: EKVX NSCLC
SN12C renal = tested on: SN12C renal
UO-31 renal = tested on: UO-31 renal
TK-10 renal = tested on: TK-10 renal
ACHN renal = tested on: ACHN renal
CAKI-1 renal = tested on: CAKI-1 renal
A498 renal = tested on: A498 renal
CCRF-CEM leukemia = tested on: CCRF-CEM leukemia
MOLT-4 leukemia = tested on: MOLT-4 leukemia
SR leukemia = tested on: SR leukemia
RPMI-8226 leukemia = tested on: RPMI-8226 leukemia
OVCAR-8 ovarian = tested on: OVCAR-8 ovarian
OVCAR-5 ovarian = tested on: OVCAR-5 ovarian
OVCAR-4 ovarian = tested on: OVCAR-4 ovarian
SK-OV-3 ovarian = tested on: SK-OV-3 ovarian
IGROV1 ovarian = tested on: IGROV1 ovarian
OVCAR-3 ovarian = tested on: OVCAR-3 ovarian
NCI/ADR-RES ovarian = tested on: NCI/ADR-RES ovarian
HS 578T breast = tested on: HS 578T breast

Compound | growth (SK-MEL-2 melanoma) | growth (EKVX NSCLC) | growth (SN12C renal) | growth (UO-31 renal) | growth (TK-10 renal) | growth (ACHN renal) | growth (CAKI-1 renal) | growth (A498 renal) | growth (CCRF-CEM leukemia) [%] | growth (MOLT-4 leukemia) | growth (SR leukemia) | growth (RPMI-8226 leukemia) | growth (OVCAR-8 ovarian) | growth (OVCAR-5 ovarian) | growth (OVCAR-4 ovarian) [%] | growth (SK-OV-3 ovarian) | growth (IGROV1 ovarian) | growth (OVCAR-3 ovarian) | growth (NCI/ADR-RES ovarian) | growth (HS 578T breast) [%]
O=C(/C=C/c1cccc(OCc2ccccc2)c1)c1nc2ccccc2[nH]1 | 100% | 36.4% | 59% | 33.2% | 62.8% | 62.5% | 66.1% | 91.3% | 10.2 | 5.98% (active) | -33.3% (active) | -52% (active) | 58% | 105% | 59.4 | 87.8% | 60.3% | 38.3% | 64.5% | 
N#Cc1c(-c2ccc(Br)cc2)nc2n[nH]c(-c3ccc(Br)cc3)c2c1-c1ccc(C(F)(F)F)cc1 | -37.7% (active) | 5.95% (active) | 19.2% | 11.9% | 70% | 13.1% | 2.69% (active) | 92.3% | 13.9 | 4.06% (active) | -11.6% (active) | 0.725% (active) | 40.4% | 47.7% | 11.8 | 21.8% | 6.15% (active) | 10.7% | 23.7% | 
O=C(/C=C/c1ccc(-c2ccccc2)cc1)c1nc2ccccc2n1Cc1ccc(Br)cc1 | 65.8% | 52.3% | 77.2% | 46.3% | 35.3% | 32.7% | 50.4% | 104% | 11.1 | -14.4% (active) | 2.11% (active) | 14.1% | 43.9% | 74.7% | 50 | 85.3% | 63.6% | 45% | 47.1% | 
O=c1c2ccccc2nc(-c2ccccc2)n1/N=C/c1ccc2ccccc2c1 | 116% | 80.3% | 52.5% | 58.5% | 72.9% | 42.5% | 48.5% | 94.6% | 51.9 | 19.5% | 11.5% | 39% | 50.6% | 69.4% | 85.8 | 68.5% | 55.6% | 67.4% | 53.5% | 
CNC(=O)c1cc(Oc2ccc3nc(NC(=O)Nc4cccc(OC(F)(F)F)c4)sc3c2)ccn1 | -20.5% (active) | 42.8% | 23.4% | 14.5% | -33.7% (active) | -2.02% (active) | -8.87% (active) | 8.49% (active) | 52.9 | 50.9% | 37.3% | 51.7% | 6.11% (active) | 50.6% | 30.8 | -30.7% (active) | 28.4% | 46.2% | -2.64% (active) | 
CSc1ccc(C(=O)Nc2ccc3nnn(/C(C#N)=C/c4ccccn4)c3c2)cc1 | -82% (active) | -86.4% (active) | -4.37% (active) | -100% (active) | -74% (active) | -93.2% (active) | 4.99% (active) | 59.3% | 12.6 | 12.1% | -9.41% (active) | -40.8% (active) | 10% | -77.4% (active) | 37 | 64.4% | -44.9% (active) | -30.8% (active) | 11.2% | 
CC(C)CCNC(=O)N/C(N)=N/c1nc2ccccc2s1 | 86.4% | 28.3% | 73.6% | 73.7% | 88.3% | 58.4% | 52.1% | 116% | 59.1 | 29.6% | 34.4% | 38.2% | 70.7% | 93% | 48.7 | 87.9% | 76.6% | 80.4% | 56.6% | 
N#Cc1c(-c2cccc3ccccc23)cc(-c2cccc(OCC(=O)O)c2)[nH]c1=O | 115% | 93.5% | 96.8% | 71.3% | 104% | 100% | 74.2% | 99.3% | 96.8 | 85.7% | 87.2% | 96.5% | 98.9% | 89.9% | 91.9 | 108% | 110% | 104% | 99% | 
CCOC(=O)C1=C(N)N(c2ccccc2)C2=C(C(=O)CC(C)(C)C2)C1c1ccc(Cl)cc1Cl (stereo not drawn) | -12.3% (active) | 18.8% | 20.6% | 16.8% | 36.6% | 17.1% | 23.1% | 46.8% | 19.3 | 7.23% (active) | 10.1% | 7.77% (active) | 36.7% | 56.9% | 25.3 | 34.5% | 59.4% | 33.3% | 23.6% | 
COc1cc2c(c(OC)c1OC)C(=O)CC(c1cccc(NC(=O)c3cc(N)ccc3Cl)c1)O2 (stereo not drawn) | 32.7% | 78.7% | 64.6% | 51.5% | 106% | 50.6% | 50.3% | 105% | 22.5 | 21.5% |  | 40.2% | 18.8% | 100% | 52.7 | 65.6% | 72.9% | 33.8% | 20.5% | 80.6
CC(=O)Nc1ccc(-c2cn(-c3cccc(C(=O)Nc4ccc(N5CCN(C)CC5)cc4)c3)nn2)cn1 | 92.5% | 80.9% | 80.1% | 100% | 86.5% | 88.1% | 98.2% | 160% | 40 | 59.8% | 68% | 70.4% | 81.6% | 107% | 93.4 | 93.8% | 88% | 109% | 89.2% | 
COc1ccc(-c2cc(C(=O)NCc3ccccc3)nn2-c2ccc(S(C)(=O)=O)cc2)cc1OC | 119% | 97.5% | 88.1% | 77% | 106% | 104% | 87.1% | 99.9% | 101 | -4.09% (active) | 82.3% | 86.9% | 100% | 102% | 94.3 | 105% | 122% | 115% | 107% | 
